Results taken from PubChem BioAssay (NCATS).
Records with an inconclusive call do not appear. Unmarked numbers belong to inactive results. Active and inactive are the calls of the source. Calls follow the shape of the dose curve; as a rule, active = well fitted activation curve with a large enough effect; inconclusive = small, poorly fitted or top-dose-only effect; inactive = no such curve, though single readings can be large or run the other way. Bridge positions count the residues as written; N and C are the ends. Square brackets hold non-standard residues; d marks the D form. Side chains are listed from the residue outwards. Peptide text beside a SMILES is read from it. * marks the point of attachment. ξ: configuration not given here. Phg(4-OMe) = COc1ccc([C@H](N)C(=O)O)cc1; d(aIle) = CC[C@H](C)[C@@H](N)C(=O)O; d(aThr) = C[C@@H](O)[C@@H](N)C(=O)O; NMeF = CN[C@@H](Cc1ccccc1)C(=O)O; Isobutyryl = CC(C)C(=O)*; ξL = CC(C)CC(N)C(=O)O

test: Redox Reaction Profiling qHTS: Assay Interference Panel against the NCATS CANVASS Library (AID 1347401); conditions: resazurin-DTT redox cycling, fluorescence, 15 min; series mostly up to 57.1 µM; activation (redox signal): at the top concentration
Text: Natural products and their derivatives continue to be wellsprings of nascent therapeutic potential. However, many laboratories have limited resources for biological evaluation, leaving their previously isolated or synthesized compounds largely or completely untested. To address this issue, the Canvass library of natural products was assembled (https://tripod.nih.gov/canvass), in collaboration with academic and industry researchers, for quantitative high-throughput screening (qHTS) across a diverse set of cell-based and biochemical assays. The pure (>85% purity by liquid chromatography/mass spectrometry [LC/MS]) Canvass library of 346 natural products were submitted by 45 academic laboratories and companies around the world. We collected pure natural products to circumvent deconvolution and structure elucidation due to time and resource limitations. The library was formatted into 1536-well plates and evaluated in 50 qHTS (in an 11-pnt concentration series) bioassays with broad scope of disease-relevant mechanisms. The resulting data set from 50 different assays was then systematically analyzed to identify overall trends and specific natural products with interesting biological activities. Reported herein are the results of each individual qHTS and their corresponding assay protocol. This profiling assay measures the resazurin-to-resorufin redox reaction in the presence of DTT and compound, and serves as a useful surrogate assay for measuring potential compound redox liability National Center for Advancing Translational Sciences (NCATS), Rockville, MD National Institute of Health (NIH), Bethesda, Maryland
Redox Profiling assay protocol: 1. In a black-solid bottom, medium binding, 1536-well plates (Greiner 789176), 4 uL of [1x] 5uM Resazurin + 200 uM DTT + buffer (50 mM HEPES pH 7.3 + 50 mM NaCl) was dispensed (into columns 1 - 48, rows 1 - 32) using a BioRAPTR FRD dispenser (Beckman Coulter). 2. 23 nL of compounds were pin transferred into the assay plates (columns 5 - 48) using the Kalypsis pin tool (Wako USA) equipped with a 1536-well pin heads. This yields a final concentration range of 0.002 - 127 uM. Control compound Chloranil (NCGC00091254-06) was also pinned (23 nL) into column 2, rows 1 - 32 (working concentration 10 mM, 1:2 dilution; 16 points titrations; n = 2). The final concentration range for the Chloranil was 0.002 to 57.2 uM. For 100% activation control, a single dose of 23 nL Chloranil (350 uM working concentration) was pinned to columns 3 and 4, rows 1-32 for a final concentration of 2 uM. 3. The assay plates were centrifuged for 15 seconds at 1000 rpm. 4. An initial fluorescence readout was obtained using the ViewLux plate reader (PerkinElmer) using a 525 nm excitation and a 598 nm emission filters. 5. The assay plates were incubated for 15 minutes in the dark. 6. After incubation, the final fluorescence readout was obtained using the ViewLux plate reader (PerkinElmer) using a 525 nm excitation and a 598 nm emission filters.
Potency is read from the fitted curve at half-maximal effect.

Compound	activation (redox signal)	Potency
C[C@]12CCC[C@](C)(C(=O)O)[C@@H]1CC[C@@]1(C)c3cocc3CC[C@H]21	-24.5%	–
C/C=C/[C@H]1[C@H]2C(=O)c3c(O)c(C)c(O)c(C)c3[C@]1(C(=O)O)C(=O)C=C2C	-18.5%	–
C/C=C1/CN2C3CC1C1C=CC(=O)N4c5ccccc5[C@@]3(C[C@@H]2C2=C[C@H]3C5CC6N(CC[C@@]67c6ccccc6N(C2=O)[C@@H]37)C/C5=C/C)[C@H]14 (stereo not given in full)	-22.9%	–
O=Cc1ccc2n1C[C@]1(OC2)O[C@H](CO)[C@@H](O)[C@@H]1O	4.85%	–
C=C(C)CC[C@H](Cc1c(O)cc(O)c2c1O[C@H](c1ccc(O)cc1)CC2=O)C(=C)C	-28.3%	–
C=C(Cl)[C@](Cl)(CBr)CC[C@@H](Br)C(C)(C)Cl	-8.93%	–
COc1c(O)cc2c(c1O)C(=O)c1c(coc1C)C2=O	–	24.1 µM (active)
CC(=O)N[C@H](C)c1nc(/C=C/C=C/C(=O)CC2CC(=O)CC[C@]2(C)O)cs1 (stereo not given in full)	1.47%	–
C=C[C@]1(C)CC[C@@H]([C@H](C)C(=O)/C=C/C(C)(C)O)O1	-12.3%	–
C/C=C(/C)c1c(Cl)c(O)c(C)c2c1Oc1c(Cl)c(O)c(Cl)c(C)c1C(=O)O2	-13.7%	–
CC[C@H]1[C@H](C)[C@H](c2cc(OC)c(OC)cc2OC)[C@@H](C)[C@H](c2cc(OC)c(OC)cc2OC)[C@@]12C=C(OC)C(=O)C=C2OC	-25.8%	–
O=c1cc(-c2ccc(O)cc2)oc2cc(O)c([C@@H]3OC(CO)[C@H](O)[C@@H](O)[C@H]3O)c(O)c12 (stereo not given in full)	-27.3%	–
COc1cc2c(c(O)c1O)C(=O)c1c(coc1C)C2=O	–	0.764 µM (active)
CN1CCc2cc3c(c4c2C1(C)C(=O)c1cc(O)ccc1-4)OCO3 (stereo not given)	0.933%	–
CC(C)[C@]12CC[C@@]3(C)[C@H](C)CC[C@H](O)[C@@]3(CC1)c1cc3c(cc12)[nH]c1ccccc13	-26.4%	–
C/C1=C/[C@@H](C)[C@H](O)C/C=C/CC/C=C/C(=O)O[C@@H]1[C@H](C)C(=O)CCCC1CC(=O)NC(=O)C1	-5.82%	–
CC[C@H](O)CCCCC[C@@H]1NC(=O)[C@H]2CCCCN2C(=O)[C@H]([C@H](C)CC)NC(=O)[C@H](Cc2cn(OC)c3ccccc23)NC1=O	-21.1%	–
CC1(C)CC[C@]2(CO)CC[C@]3(C)C(=CCC4[C@@]5(C)CC[C@H](O)C(C)(C)C5CC[C@]43C)C2C1 (stereo not given in full)	-27.9%	–
COc1cc2oc3ccccc3c(=O)c2cc1OC	-21.7% [at 113 µM]	–
COc1cc2c(cc1OC)[C@@H](c1ccc3c(c1)OCO3)C(C)[C@@H](C)C2=O (stereo not given in full)	-19.8%	–

Compound	activation (redox signal)	Potency
COc1cc(C2C3=C(Cc4cc5c(cc42)OCO5)C(=O)OC3)cc(OC)c1OC (stereo not given)	-19.9%	–
CC(CCC[C@]1(C)C(=O)C=C[C@@]23C[C@]4(C)O[C@@H](C[C@@H]4[C@H]2O)C31)C(=O)O (stereo not given in full)	-15.3%	–
CC(C)=CC[C@H]1C[C@@]2(CC=C(C)C)C(=O)[C@](CC=C(C)C)(C(=O)C(C(=O)c3ccccc3)=C2O)C1(C)C	-22.9%	–
COc1ccc([C@@H]2c3cc4c(cc3C(=O)C(C)C2C)OCO4)cc1OC (stereo not given in full)	-12.3%	–
COc1cc(O)c(C(=O)[C@@H]2[C@H](CC=C(C)C)C(C)=CC[C@H]2c2ccccc2)c(O)c1	-28%	–
CC1=C2CC[C@]3(C)[C@H](CC=C4[C@@H]5CC(C)(C)CC[C@@H]5C(=O)[C@H](O)[C@]43C)[C@@]2(C)C=C(O)C1=O	-25.8%	–
CC[C@@H](C)[C@H]1NC(=O)C(CC(C)C)NC(=O)[C@@H](CC(C)C)NC(=O)[C@H](Cc2c[nH]c3ccccc23)NC(=O)CNC(=O)[C@@H](CC(N)=O)NC1=O (stereo partly drawn) (cyclo(GW[dL][ξL][dI][dN]))	-15.7%	–
C[C@H](CCC(O)C(C)(O)CO)[C@@]1(O)CC[C@@]2(C)C3=C(CC[C@@]21C)[C@@]1(C)CCC(OC(=O)CCC(=O)O)C(C)(C)[C@@H]1CC3 (stereo not given in full)	-12.7%	–
C=C1C[C@]23C=CC(=O)[C@@](C)(CCCC(C)C(=O)N[C@@H](CO)C(=O)O)[C@@H]2C[C@@H]1CC3 (stereo not given in full)	-3.12%	–
CCC(=O)N[C@@H](C[C@H](C)C(Cl)(Cl)Cl)C(=O)N1C(=O)C=C(OC)[C@@H]1CC(C)C	-17.5%	–
CN1C(=O)C(=O)N2C(=C[C@]3(c4c[nH]c5ccccc45)c4ccccc4N[C@H]23)C1=O	-7.15%	–
CCC(=O)N[C@@H](C[C@H](C)C(Cl)(Cl)Cl)C(=O)N1C(=O)C=C(OC)[C@@H]1C[C@H](C)CCl	-14.9%	–
C/C1=C/[C@@H](C)[C@H](O)[C@@H](O)/C=C/CC/C=C/C(=O)O[C@@H]1[C@H](C)C(=O)CCCC1CC(=O)NC(=O)C1	3.17%	–
COc1ccc2[nH]c3c(c2c1)CCN1C[C@H]2C[C@@H](OC(=O)c4cc(OC)c(OC)c(OC)c4)[C@H](OC)[C@@H](OC)[C@H]2C[C@H]31	-21.5%	–
COC1C(C)OC(OCC23C[C@@H]4[C@H](C)CC[C@H]4C4(C=O)CC2C=C(C(C)C)C34C(=O)O)[C@@H](O)[C@H]1O (stereo not given in full)	-18.7%	–
COc1c(O)cc(O)c2c(=O)cc(-c3ccccc3)oc12	-30.1%	–
Cc1occ2c1C(=O)c1c(cc(O)c(O)c1O)C2=O	14.4%	–
C/C(=C\[C@H](C)C(=O)/C=C/CC1CC(=O)NC(=O)C1)[C@@H]1OC(=O)CCCC/C=C/[C@H](O)[C@@H](O)[C@@H]1C	–	24.1 µM (active)
Cc1cc(O)cc2c1C(=O)c1c(O)cc(O)cc1C2=O	-16.8%	–
CC[C@H](C)[C@H]1NC(=O)[C@@H](NC(=O)C(C)C)[C@@H](C)OC(=O)[C@H](COC(=O)CNC(C)=O)NC(=O)[C@@H]([C@@H](C)O)NC(=O)[C@H](Cc2ccccc2)N(C)C(=O)[C@H](c2ccc(OC)cc2)NC1=O (Isobutyryl-T[d(aIle)][Phg(4-OMe)][NMeF][d(aThr)]S([Gly-Ac]); ester 1-C)	-22.3%	–
